Experimental data taken from PMC4336329 (PLoS ONE, 2015).
Out of some 310,000 compounds screened, about 14,000 (4.5%) showed an effect of 50% or more. Effects have a minus sign here. This excerpt belongs to a sample that is enriched for strong results.

What follows are molecules tested against human ether-à-go-go-related gene (hERG) potassium channel (human, UniProt Q12809) (assay: primary screen, population patch clamp on CHO cells stably expressing hERG; higher = less effect of the substance).
Sequence of human ether-à-go-go-related gene (hERG) potassium channel (Q12809 whole entry, looked up): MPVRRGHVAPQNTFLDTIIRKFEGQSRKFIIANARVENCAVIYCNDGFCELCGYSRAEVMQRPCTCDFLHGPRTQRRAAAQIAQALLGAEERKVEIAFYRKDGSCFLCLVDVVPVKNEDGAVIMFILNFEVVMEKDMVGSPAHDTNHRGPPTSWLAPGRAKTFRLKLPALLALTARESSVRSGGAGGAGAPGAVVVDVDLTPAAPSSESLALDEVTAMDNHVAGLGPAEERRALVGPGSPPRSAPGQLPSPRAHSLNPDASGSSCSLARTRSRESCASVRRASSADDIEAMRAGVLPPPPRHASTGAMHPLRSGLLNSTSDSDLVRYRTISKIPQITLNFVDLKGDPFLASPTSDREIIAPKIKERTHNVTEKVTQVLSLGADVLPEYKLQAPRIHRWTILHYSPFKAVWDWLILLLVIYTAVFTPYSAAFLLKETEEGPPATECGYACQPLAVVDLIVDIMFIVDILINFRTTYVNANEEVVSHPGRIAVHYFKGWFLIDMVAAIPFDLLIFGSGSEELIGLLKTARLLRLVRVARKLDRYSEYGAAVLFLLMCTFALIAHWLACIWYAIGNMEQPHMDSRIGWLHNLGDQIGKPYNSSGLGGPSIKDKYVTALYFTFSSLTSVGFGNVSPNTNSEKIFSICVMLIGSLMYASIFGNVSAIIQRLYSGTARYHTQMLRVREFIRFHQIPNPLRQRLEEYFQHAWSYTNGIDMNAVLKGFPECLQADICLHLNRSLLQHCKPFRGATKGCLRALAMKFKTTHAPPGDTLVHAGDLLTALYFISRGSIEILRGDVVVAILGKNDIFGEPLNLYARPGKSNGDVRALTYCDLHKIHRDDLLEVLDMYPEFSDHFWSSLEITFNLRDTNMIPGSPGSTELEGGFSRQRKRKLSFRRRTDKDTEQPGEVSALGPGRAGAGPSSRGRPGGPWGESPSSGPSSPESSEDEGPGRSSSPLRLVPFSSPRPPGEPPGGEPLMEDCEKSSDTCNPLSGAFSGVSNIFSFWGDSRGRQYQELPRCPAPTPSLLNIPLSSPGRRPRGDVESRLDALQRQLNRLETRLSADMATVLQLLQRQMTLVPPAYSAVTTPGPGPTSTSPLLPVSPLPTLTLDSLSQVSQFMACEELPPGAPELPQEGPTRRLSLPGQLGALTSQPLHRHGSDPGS
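Note: peak tail current of the secondary pulse compared with the same well before compound.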

Compound	hERG current change (%, negative = inhibition) at 10uM [%]
Cc1c(C(=O)N2CCOCC2)oc2ccccc12	5.05
CC(C)c1cc(-c2n[nH]c(=S)n2Cc2ccccc2)cs1	17.8
O=C(COC(=O)/C=C/C(=O)OCC(=O)Nc1ccccc1F)Nc1ccccc1F	12.9
Cc1cc(NC(=O)CCCn2cnc([N+](=O)[O-])n2)no1	1.48
CCCCN(CCCC)c1ccc(C(=O)c2ccccc2C(=O)O)c(O)c1	-75.2
Cc1ccc(CNc2nc3ccccc3n3nnnc23)cc1	10.6
OCCCn1c(CCNc2nc(-c3ccc(F)cc3)cs2)nc2cc(C(F)(F)F)ccc21	-32.3
O=C(c1cc(-c2cccc(O)c2)on1)N1CCN(C(c2ccccc2)c2ccccc2)CC1	10.8
CCOc1ccc2nc(NCCNC(=S)NCCCN(C)C)c(C#N)cc2c1	1.89
CCC(=O)c1ccc(OCC(O)CN2CCN(c3ccccn3)CC2)cc1 (centres unmarked)	-34
Cc1ccc(NC(=O)c2nc[nH]c2C(=O)N2CCc3ccccc3C2)cc1	18.8
COc1ccc(NCc2nnc(SCC(=O)Nc3ccc(OC)cc3)n2C)cc1	-62.3
Cc1cc(C(=O)NNC(=O)c2ccccc2[N+](=O)[O-])c(C)o1	11.2
COc1ccc(-c2cc(C(=O)Nc3cccnc3Cl)no2)cc1OC	16.6
CCOc1ccc(C(CC(=O)O)NC(=O)c2ccco2)cc1 (centres unmarked)	11
CC(C(=O)Nc1ccccc1-c1ccccc1)N1CCOCC1 (centres unmarked)	-2
COc1cccc(C(=O)NC(C)c2cccc3ccccc23)c1OC (centres unmarked)	-10.4
CCOC(=O)C1(Cc2ccc(OC)cc2)CCN(C(=O)CCc2cnccn2)CC1	-7.37
Cn1c(CN2CCCC2)nc2cc(NC(=O)c3ccc(Cl)cc3)ccc21	-82
Cc1ccccc1C1NS(=O)(=O)N=C1N (centres unmarked)	23.3
O=C(CN1C(=O)S/C(=C\c2ccccc2)C1=O)NCCCn1ccnc1	-23.4
C=CCn1c(SCC(=O)Nc2cccnc2Cl)nnc1-c1ccc(Cl)cc1	-45.4
COc1ccc(C2=NC(=O)NC2c2ccc(OC)cc2)cc1 (centres unmarked)	-29.4

Compound	hERG current change (%, negative = inhibition) at 10uM [%]
CC(C)C[C@@]12C(=O)N(c3cccc(Cl)c3)C(=O)N1[C@H](c1ccc(Br)cc1)[C@@H]1C(=O)N(C(C)(C)C)C(=O)[C@@H]12	22.7
CCOc1cc(C(=S)N2CCOCC2)ccc1OS(=O)(=O)c1ccc(Br)cc1	-1.54
O=C(CN1CCN(C(=O)c2ccccc2)CC1)Nc1ccc(Cl)cc1F	-71
COc1ccc(-c2csc(NC(C)c3nc4cc(C(=O)NCCCO)ccc4n3Cc3ccc(C)cc3)n2)cc1 (centres unmarked)	9.34
CSc1ccc(/C=N/Nc2ccc(Cl)c(C(=O)O)c2)cc1	6.73
CC(C)(C)C(=O)Cn1ncc(N2CCOCC2)c(Br)c1=O	-0.203
Cc1ccccc1C1NC(=S)NC2=C1C(=O)CC(C)(C)C2 (centres unmarked)	18.5
Cc1cccc(OC2CCN(Cc3c(C(=O)N4CCCC4)nc4ccccn34)CC2)c1	-59.4
C=C(C)CC1(NC(C)c2ccccc2)CCCCC1 (centres unmarked)	4
O=C(CN1CCN(c2ccc([N+](=O)[O-])cc2)CC1)c1ccccc1	-75
C=CCc1ccccc1OCC(O)CN1CCN(Cc2ccc3c(c2)OCO3)CC1 (centres unmarked)	-91
CCOC(=O)c1cccc(-[n+]2c(-c3ccccc3)cc(-c3ccccc3)cc2-c2ccccc2)c1.[O-][Cl+3]([O-])([O-])[O-]	-73.5
CCN(CC)C(=O)/C(=C/c1ccc2c(c1)OCO2)NC(=O)c1ccc(Br)cc1	-70.5
Cc1cc(=O)n2nc(N3CCCC(C(=O)NCc4cccc(Br)c4)C3)sc2n1 (centres unmarked)	-30.2
COc1cccc(-c2nn(-c3ccccc3)cc2C(=O)O)c1	1.11
COc1ccc(CN(C(=S)Nc2ccccc2)C2CC(=O)N(c3ccc(F)cc3)C2=O)cc1 (centres unmarked)	26.5
C/C(=N/OC(=O)CC(C)C)c1cc(-c2ccc(Cl)cc2)no1	15
CC/C(=N\NC(=O)c1c[nH]c2ccccc12)c1cccs1	10.9
CN1C(=O)N(C)C(=O)C(CCc2ccncc2)(CCc2ccncc2)C1=O	-51.2
COc1ccc(Cl)cc1C(=O)C1CCCN(Cc2cnc(N3CCOCC3)s2)C1 (centres unmarked)	-57.6
O=C(O)C1CC=CCC1C(=O)Nc1ccc(Oc2ccc(Cl)cc2)cc1 (centres unmarked)	7.55
CCOC(=O)N1CCN(C(=O)c2cc(-c3ccc(F)cc3)[nH]c2C)CC1	-72.3
OC(COCc1ccc(Cl)cc1)CN1CCN(CC(O)COCc2ccc(Cl)cc2)CC1 (centres unmarked)	-75.2

Compound	hERG current change (%, negative = inhibition) at 10uM [%]
COc1ccc(N(CC(=O)NCCSCc2ccco2)S(=O)(=O)c2ccccc2)cc1	-9.08
Cc1nn(Cc2c(F)c(F)c(F)c(F)c2F)c(C)c1NC(=O)c1cccc(COc2ccccc2Cl)c1	-3.4
O=P1(Nn2cnnc2)C=C(c2ccccc2)OC(c2ccccc2)=C1	-20.8
Cc1ccc(C(=O)Nc2nnc(-c3ccc(C(C)(C)C)cc3)s2)cc1	4.81
CCC(Sc1nc2cc(OC)c(OC)cc2c(=O)n1Cc1ccco1)C(=O)NCCOC (centres unmarked)	-28.2
COc1ccccc1-c1nn(-c2ccccc2)cc1C(=O)N1CCN(C(=O)c2ccco2)CC1	-36
C=CCNCCCCOc1ccc(Br)cc1C.O=C(O)C(=O)O	-41
COc1ccc(/C=C2\SC(=O)N(CCC(=O)NCCCn3ccnc3)C2=O)cc1	-43.2
O=C(CSc1nc2ccccc2c(=O)n1-c1ccccc1)NCc1ccco1	-15.1
CCC(=O)N1CCN(c2ccc(NC(=S)NC(=O)c3cccc([N+](=O)[O-])c3)cc2)CC1	2.13
CCOc1ccc(CC(=O)N2CCN=C2SCc2ccc([N+](=O)[O-])cc2)cc1	5.05
S=C(Nc1ccc(Cl)cc1)N(CCCN1CCOCC1)Cc1ccco1	-26
CCOC(=O)C1=C(C)N=c2s/c(=C\c3cccc(OCC(=O)O)c3)c(=O)n2C1c1ccccc1OC (centres unmarked)	28.7
COCCCNCCCCOc1c(Cl)cc(C)cc1Br.O=C(O)C(=O)O	-49.2
O=C1CCC(=O)N1OCCCOc1ccc2c(c1)CCC2	1.61
CCc1nccn1CCC(=O)NC1CC(C)(C)Cc2c1cnn2-c1ccc(OC)cc1 (centres unmarked)	-16.2
COc1ccccc1-c1cnn2c(N3CCOCC3)cc(C)nc12	23.9
O=C(C1=C(O)C(=O)N(CCN2CCOCC2)C1c1ccc(Cl)cc1)c1cc2ccccc2o1 (centres unmarked)	10.3
Cc1ccccc1N1CC(C(=O)Nc2ccc(S(=O)(=O)N3CCCC3)cc2)CC1=O (centres unmarked)	3.59
O=C(Nc1nnc(-c2ccc(F)cc2)o1)c1ccc(S(=O)(=O)N2CCOCC2)cc1	-6.82
CCCCN(C)C(=O)CCC(=O)Nc1ccc2nc(N3CCN(C)CC3)cc(C)c2c1	11
CCOC(=O)c1[nH]cnc1C(=O)O	-2.12
Cc1sc(NC(=O)Cc2ccc3c(c2)OCO3)nc1-c1ccc2c(c1)CCN2C(=O)c1ccccc1F	-0.586

Compound	hERG current change (%, negative = inhibition) at 10uM [%]
CS(=O)(=O)Nc1ccc(N2CCN(c3ccc(C(F)(F)F)cn3)CC2)nc1	-4.03
CC/C=C/C(=O)N1CC2(CC(c3cccc(NC(=O)CC)c3)=NO2)C[C@H]1C(N)=O (some centres unmarked)	13.6
CN(C(=O)c1cc2c(s1)-c1ccccc1S(=O)(=O)C2)c1ccccc1	-0.0159
Cc1cc(NC(=O)c2ccc3c(c2)OCCO3)ccc1NC(=O)c1ccco1	8.5
CC(=O)c1c(C)n(CCc2ccc(Cl)cc2)c2ccc(O)cc12	20.8
CC[N+](CC)(CC#CCO)CC#Cc1ccccc1.[Br-]	33.7
O=C(CSc1nnc2scc(-c3ccccc3)n12)N1CCN(Cc2ccccc2)CC1	-41.8
CCCc1cc(=O)oc2cc(C)cc(OCC(=O)NCc3ccccn3)c12	-33.7
CC(C)CCN(C(=O)C1CSC2(C)CCC(=O)N12)c1c(N)n(Cc2ccccc2)c(=O)[nH]c1=O (centres unmarked)	6.21
O=C(c1ccccc1F)N(Cc1cccs1)C1CCS(=O)(=O)C1 (centres unmarked)	21.9
CC(C)(C)Nc1nc(NN)nc(NC(C)(C)C)n1	11.8
O=C(NCCS(=O)c1ccc(Cl)cc1)c1cccc(Cl)c1 (centres unmarked)	-12.2
Cc1cccc(C)c1NC(=O)CN(C)C(=O)c1cccc(NS(=O)(=O)c2ccccc2)c1	-4.78
Cc1ccc2ccc(C(Nc3ccccn3)c3ccccc3)c(O)c2n1 (centres unmarked)	-3.72
O=C(Nc1ccccc1Cl)N1CCN(c2ccc3nnc(-c4ccccc4)n3n2)CC1	-73.5
COc1ccc(NC(=O)CCCC2=NS(=O)(=O)c3ccccc3N2)cc1	17
COc1ccccc1N1CCN(CC(O)COc2ccc3c(C)cc(=O)oc3c2)CC1 (centres unmarked)	-24.7
COc1ccc(N2CCN(C(=O)C3CCN(S(=O)(=O)c4ccc(F)cc4)CC3)CC2)cc1	-48.3
COc1ccccc1N1CCN(CC(O)COc2ccc(C)cc2C)CC1.Cl (centres unmarked)	-73.1
CCCN(C(=O)CCOc1ccc(C(C)(C)C)cc1)c1c(N)n(Cc2ccccc2)c(=O)[nH]c1=O	29.7
COc1ccc(NC(=O)c2ccc3ccccc3c2)cc1	11
Cc1ccc(NC(=O)CN(C)C(=O)c2ccc(Sc3nncn3C)c([N+](=O)[O-])c2)cc1	-40.3
Cc1cc(C(=O)COC(=O)CN(C)S(=O)(=O)c2ccc(Cl)cc2)c(C)n1Cc1cccs1	-5.54
